The text below walks through data of PubChem BioAssay.

Some of the results follow. Calls of active or inactive are those of the source. Unless noted, the rule behind the calls is not given here.

The nature of assay [1]: Brca1-Bard1 BiLC signal decrease – luminescence, single concentration, counter-screen for Mdm2/MdmX interaction inhibitor project, confirmation (AID 504668). The note with it: Brca1/Bard1 bimolecular luciferase complementation counterscreen, at 8 µM, stronger effect = higher value.
Assay [2] in a line: apoptosome-driven caspase-3 activation blockers – biochemical, fluorescence, DEVD-Rh110, 20 µM, confirmation (AID 504614;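 active = mean inhibition of at least 40% at 20 µM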;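 note: plate controls were DMSO wells for no effect and DEVD-CHO caspase inhibitor control wells for full effect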). Conditions: reconstituted apoptosome, caspase-3 DEVD-Rh110 fluorescence; at 20 µM; stronger effect = higher value.
Assay [3] in a line: detection-step artefacts after completed caspase reaction – biochemical, fluorescence, Rh110, 20 µM, artefact control for Apaf-1 inhibitor project, confirmation (AID 504615;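 active = signal rise of 40% or more at 20 µM, treated as a fluorescence artifact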). The note with it: quenched caspase reaction, at 20 µM, stronger effect = higher value.
Assay [4] can be described thus: fluorescence interference of Apaf-1 inhibitor hits, dose response, artefact control for Apaf-1 inhibitor project (AID 588538). Conditions: fluorescence interference counterscreen, Apaf-1 assay format.
The nature of assay [5]: HIF-2a driven luciferase blockers, single dose – luminescence, 786-0 RCC cells, confirmation (AID 651580;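 active = mean inhibition across four replicates of at least 40 percent at the single tested concentration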). The note with it: HIF-2a luciferase reporter luminescence, overnight, at 18.8 µM, stronger effect = higher value. In general terms: Reporter assays use an easily measured gene product as a stand-in for the process of interest.
The nature of assay [6]: HIF-1a luciferase reporter signal reduction – MiaPaCa-2 cells, single concentration, counter-screen for HIF-2a inhibitor project, confirmation (AID 651589;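 active = mean inhibition of the reporter signal across four replicates at the single tested dose of 50% or more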). The note with it: MiaPaCa-2 HIF-1a luciferase reporter, desferoxamine, overnight; at 18.8 µM; stronger effect = higher value.
The target of assay [7] is COP9 signalosome complex subunit 5 (Homo sapiens) (UniProt Q92905). Nature of the assay: blockers of CSN-driven cullin deneddylation – biochemical, fluorescence polarization, single concentration, SCF-Nedd8OG substrate, confirmation (AID 720654; in the data active = inhibition above about 50%;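 note: 0% = DMSO with enzyme and 100% = no enzyme wells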). The note with it: Csn5 deneddylation of SCF-Nedd8OG, 90 min, at 16.6 µM, stronger effect = higher value. In general terms: Polarisation of emitted light reports the rotation of a fluorescent probe.
Chain of COP9 signalosome complex subunit 5 (Homo sapiens) (Q92905 whole entry, looked up, one chain of several): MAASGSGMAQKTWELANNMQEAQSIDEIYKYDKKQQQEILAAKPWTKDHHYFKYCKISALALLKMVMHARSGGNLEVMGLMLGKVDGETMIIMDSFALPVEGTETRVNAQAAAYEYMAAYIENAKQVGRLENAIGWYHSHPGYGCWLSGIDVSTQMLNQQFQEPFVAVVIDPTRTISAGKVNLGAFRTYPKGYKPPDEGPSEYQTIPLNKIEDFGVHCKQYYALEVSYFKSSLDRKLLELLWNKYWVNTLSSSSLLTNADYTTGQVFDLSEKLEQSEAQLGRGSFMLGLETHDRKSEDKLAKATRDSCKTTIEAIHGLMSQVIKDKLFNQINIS

Assay [8] concerns the target 72 kDa type IV collagenase (Homo sapiens) (UniProt P08253). In words: human MMP-2 inhibitors, single-point check – biochemical, fluorescence, single concentration, counter-screen for CSN deneddylation inhibitor project, confirmation (AID 720655;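 active = corrected plate-normalized z-score of 5 or more, or -5 or less, or inhibition of 15% or more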;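 note: plate controls were DMSO wells with enzyme for no effect and buffer wells lacking MMP-2 for full effect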). The note with it: recombinant MMP-2, FRET substrate fluorescence, 60 min; at 16.6 µM. (In general: Counterscreens check selectivity or assay interference.)

For assay [9], the target named is Prothrombin (Bos taurus) (UniProt P00735). In words: thrombin cleavage blockers, FP readout – biochemical, fluorescence polarization, single concentration, counter-screen for CSN deneddylation inhibitor project, confirmation (AID 720656;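 active = inhibition at or above a set limit, with a fluorescence interference ratio between 0.5 and a set maximum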). The note with it: bovine thrombin cleavage of Ub4-pepOG, at 16.6 µM, stronger effect = higher value.
Chain of Prothrombin (Bos taurus) (P00735 whole entry, looked up): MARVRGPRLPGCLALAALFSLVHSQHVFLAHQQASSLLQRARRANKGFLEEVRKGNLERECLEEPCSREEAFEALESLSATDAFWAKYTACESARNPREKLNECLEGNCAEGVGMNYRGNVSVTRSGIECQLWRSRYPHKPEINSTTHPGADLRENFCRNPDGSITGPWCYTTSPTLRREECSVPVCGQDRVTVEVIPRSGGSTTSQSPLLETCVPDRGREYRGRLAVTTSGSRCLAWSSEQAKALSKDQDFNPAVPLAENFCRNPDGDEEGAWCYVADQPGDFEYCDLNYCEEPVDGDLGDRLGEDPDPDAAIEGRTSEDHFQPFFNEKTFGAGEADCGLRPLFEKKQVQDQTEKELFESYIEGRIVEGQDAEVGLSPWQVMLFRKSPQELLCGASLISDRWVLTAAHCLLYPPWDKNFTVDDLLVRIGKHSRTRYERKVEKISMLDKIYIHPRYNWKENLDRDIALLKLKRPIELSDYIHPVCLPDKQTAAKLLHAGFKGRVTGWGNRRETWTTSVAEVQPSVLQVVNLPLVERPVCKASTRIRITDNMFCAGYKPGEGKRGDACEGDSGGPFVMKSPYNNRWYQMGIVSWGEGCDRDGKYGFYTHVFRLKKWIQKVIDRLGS
Assay [10] concerns the target Tumor necrosis factor receptor superfamily member 10B (Homo sapiens) (UniProt O14763). In words: viability loss of caspase-8 NB7 cells with TRAIL – with/without TRAIL, luminescence panel, confirmation (AID 651596; in the data active = activity above about 50%). The note with it: NB7 neuroblastoma + caspase-8, TRAIL sensitization, NB7 Caspase-8, with TRAIL, mean of runs, at 10 µM, stronger effect = higher value.
Assay in assay [11]: as above
Conditions: NB7 neuroblastoma + caspase-8, without TRAIL, NB7 Caspase-8, without TRAIL, mean of runs, at 10 µM.

Chain of 72 kDa type IV collagenase (Homo sapiens) (P08253 whole entry, looked up): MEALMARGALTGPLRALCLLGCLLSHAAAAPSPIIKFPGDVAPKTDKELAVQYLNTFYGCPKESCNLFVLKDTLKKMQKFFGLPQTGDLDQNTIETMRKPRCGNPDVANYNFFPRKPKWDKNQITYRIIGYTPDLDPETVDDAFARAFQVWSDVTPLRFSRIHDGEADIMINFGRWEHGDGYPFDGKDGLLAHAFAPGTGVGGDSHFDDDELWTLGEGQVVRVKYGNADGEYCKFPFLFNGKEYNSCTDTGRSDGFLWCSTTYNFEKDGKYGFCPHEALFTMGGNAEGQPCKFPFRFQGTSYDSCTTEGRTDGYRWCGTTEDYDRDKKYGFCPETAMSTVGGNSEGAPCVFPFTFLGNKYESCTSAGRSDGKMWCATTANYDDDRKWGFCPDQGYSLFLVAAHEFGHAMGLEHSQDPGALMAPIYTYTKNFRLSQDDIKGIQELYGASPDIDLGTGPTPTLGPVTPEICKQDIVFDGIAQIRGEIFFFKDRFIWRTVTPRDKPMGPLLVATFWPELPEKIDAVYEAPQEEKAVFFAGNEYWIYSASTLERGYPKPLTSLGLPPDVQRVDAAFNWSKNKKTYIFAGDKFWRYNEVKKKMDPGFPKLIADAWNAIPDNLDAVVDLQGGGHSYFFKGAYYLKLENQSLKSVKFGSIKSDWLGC
Chain of Tumor necrosis factor receptor superfamily member 10B (Homo sapiens) (O14763 whole entry, looked up): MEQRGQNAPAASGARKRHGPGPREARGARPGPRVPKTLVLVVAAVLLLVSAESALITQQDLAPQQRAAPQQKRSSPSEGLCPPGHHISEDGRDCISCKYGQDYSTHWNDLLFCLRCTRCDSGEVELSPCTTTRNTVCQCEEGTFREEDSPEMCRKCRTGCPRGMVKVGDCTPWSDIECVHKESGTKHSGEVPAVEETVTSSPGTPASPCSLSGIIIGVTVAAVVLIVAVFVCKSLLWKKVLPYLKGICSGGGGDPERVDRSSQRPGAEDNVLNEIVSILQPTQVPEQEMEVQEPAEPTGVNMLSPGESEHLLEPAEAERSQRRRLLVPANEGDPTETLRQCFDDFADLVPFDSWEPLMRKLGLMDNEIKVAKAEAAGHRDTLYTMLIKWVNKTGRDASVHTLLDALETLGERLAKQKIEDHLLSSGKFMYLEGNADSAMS

By inhibition is commonly meant the relative decrease from the control value, in per cent. For `CCOC(=O)/C(=C\c1cccc(O)c1)c1nc2sc(C)c(C)c2c(=O)[nH]1`, the inhibition in assay [1] is 27% (active).

Take `O=C(Nc1cc(Cl)ccc1O)c1snnc1-c1ccccc1`: in assay [1], the inhibition is 23% (active).

On to `O=C(CCl)Nc1cccc(S(=O)(=O)NC2=NCCCCC2)c1`, for which, in assay [1], the inhibition is 35.8% (active).

Turning to `CN1CCN(C(c2ccc(C(F)(F)F)cc2)c2ccc3cccnc3c2O)CC1` (centres undefined), in assay [1], the inhibition was 27.9% (active).

Regarding `CC(=O)Nc1nc(C)c(-c2csc(Nc3ccc(S(N)(=O)=O)cc3)n2)s1`, in assay [1], the inhibition is 31.7% (active).

As for `N=c1n(CCO)c2ccccc2n1CCOc1ccc(Cl)cc1Cl`, the inhibition in assay [1] is 25.4% (active).

The term IC50 denotes the concentration that gives 50% inhibition. For the compound `COCCNC(=O)Nc1ccc2nc(-c3ccco3)c(-c3ccco3)nc2c1`, the inhibition in assay [2] was 40.9% (active); in [5], -38.7% (inactive); in assay [6] it was 8.69% (inactive). The activation (fluorescence interference) in [3] was -1.4% (inactive). For the same compound, in assay [4], the IC50 was > 100 µM (inactive).

For the compound `N=c1c(S(=O)(=O)c2ccc(Cl)cc2)cc2c(=O)n3ccccc3nc2n1CCc1ccccc1`, the inhibition in assay [1] was 24.9% (active).

Regarding `CCc1ccc(NC(=O)[C@H](Cc2c[nH]c3ccccc23)NC(=O)[C@@H]2Cc3ccccc3CN2)cc1`, in assay [1], the inhibition was 24.1% (active).

For the compound `C=C1CCC2[C@](C)(CO)[C@H](O)CC[C@@]2(C)[C@@H]1C/C=C1\C(=O)OC[C@H]1O` (some centres undefined), the inhibition in assay [1] is 27.2% (active).

As for `Oc1ccccc1C1CC(c2cccs2)=NC(c2ccc(Cl)cc2)N1` (centres undefined), in [1], the inhibition is 28.5% (active).

In the case of `Cc1cccc(NC(=S)N(CCCN2CCCC2)Cc2cccn2Cc2ccc(Cl)cc2)c1`, the inhibition in [1] is 23.4% (active).

Regarding `O=c1cc(CSc2ccc(Cl)cc2)nc(-c2ccccn2)[nH]1`, in assay [1], the inhibition is 30.5% (active).

As for `Oc1ccc2ccccc2c1N=Nc1ccccn1`, the inhibition in assay [1] is 28% (active).

For the compound `CN1CCN(CCCNC(=O)c2ccc(/C=C3\Oc4ccccc4N(Cc4ccc(Cl)cc4)C3=O)cc2)CC1`, the inhibition in assay [2] was 39.1% (inactive); in [5], -0.07% (inactive); in assay [6], 106% (active); in assay [7], -18.2% (inactive); in assay [8], 11.2% (inactive); in [9], -9.75% (inactive). Also, the activation (fluorescence interference) in [3] is 6.39% (inactive). The activity amounted to 41.5% in assay [10] and 75% in assay [11].

Regarding `COc1ccc(-n2nc(C(=O)c3cccs3)cc(-c3nc4ccccc4[nH]3)c2=N)cc1`, the inhibition in assay [1] was 30.8% (active).

For the compound `CC(C)Cn1c(N)c(C(=O)NCc2cccs2)c2nc3ccccc3nc21`, the inhibition in [2] was 38.4% (inactive); in assay [7], 99.2% (active); in assay [8] it was 1.55% (inactive); in [9], -0.76% (inactive). In addition, the activation (fluorescence interference) in assay [3] is 5.03% (inactive).

Turning to `CC(=O)c1sc(NC(=O)C2(F)C(F)(F)C(F)(F)C(F)(F)C(F)(F)C2(F)F)nc1C`, the inhibition in [1] was 28.7% (active).

For `C=CC[n+]1c(/C=C2\C=Cc3cc(C)ccc3N2CC)ccc2ccccc21`, the inhibition in [1] is 28.5% (active).

For the compound `COc1ccc(C(CNC(=O)c2ccc(S(=O)(=O)Nc3ccccc3F)cc2)N(C)C)cc1` (centres undefined), the inhibition in assay [2] was 43.8% (active). For the same compound, the activation (fluorescence interference) in [3] is -0.45% (inactive). In [4], the IC50 was > 100 µM (inactive).

Turning to `CC1(C)Cc2ccccc2C2=NNC(=O)C2=N1`, the inhibition in assay [1] was 29.2% (active).

Take `COc1cccc(CNc2ncnc3ccc(-c4c(C)noc4C)cc23)c1`: the inhibition in assay [1] was 31% (active).

Turning to `CCCCCCCCCCC[N+](C)(C)CC/C=C1/c2ccccc2Sc2ccc(Cl)cc21`, the inhibition in assay [1] was 28.6% (active).

As to `O=C1c2ccccc2NC(c2ccc(-c3ccc(Br)cc3)o2)N1O` (centres undefined), in [1], the inhibition is 31% (active).

On to `O=[N+]([O-])c1ccc(N=Nc2ccc(O)cc2O)cc1`, for which the inhibition in [1] was 29.5% (active).

In the case of `CCOC(=O)N1C(=O)[C@@](c2ccc(Cl)cc2)(C(C)C)N1C(=O)OCC`, the inhibition in [1] was 33.2% (active).

Consider `Cc1ccc(C)c(NC(=S)NC(NC(=O)/C=C/c2ccccc2)C(Cl)(Cl)Cl)c1` (centres undefined), for which, in assay [1], the inhibition is 31.4% (active).

For `O=C(COc1ccc([N+](=O)[O-])cc1)Nc1nc(-c2ccccn2)cs1`, the inhibition in assay [1] was 35.6% (active).

For the compound `O=C(Nc1ccc(Cl)c(Cl)c1)Nc1ccc(Br)cc1F`, in assay [1], the inhibition was 35.2% (active).

Consider `Cn1ccc2cc(-c3ccc4ncnc(NCc5cccs5)c4c3)ccc21`, for which, in assay [1], the inhibition is 25% (active).

For `CCc1ccccc1OCC(=O)Nc1nc(-c2cccnc2)cs1`, in assay [1], the inhibition is 35.6% (active).

Consider `Cc1ccc(S(=O)(=O)CCc2nc3ccccc3n2CCC#N)cc1`, for which the inhibition in assay [1] was 32.2% (active).

`Cc1csc2nc(O)c(C(=O)NC3CCCCC3)c(=O)n12`: the inhibition in assay [1] was 35% (active).

Regarding `COc1ccc(-c2oc3cc(OC)c(O)c(OC)c3c(=O)c2OC)cc1O`, the inhibition in [1] is 28.4% (active).

As for `Cc1nnnn1/C(=C\c1ccccc1)C(=O)OCC(=O)Nc1cccc(S(=O)(=O)N(C)C)c1`, the inhibition in assay [1] was 34% (active).

In the case of `COc1ccc(OC)c2sc(NC(=O)CCS(=O)(=O)c3ccccc3)nc12`, the inhibition in assay [1] was 23.8% (active).

In the case of `Cc1ccc(N=C2NC(=O)/C(=C/C=C/c3ccco3)S2)cc1C`, the inhibition in assay [2] was 26.1% (inactive); in [7] it was 25.6% (inactive); in assay [8], 13.5% (inactive); in assay [9] it was 7.38% (inactive). In assay [3], the activation (fluorescence interference) was 20.6% (inactive).
